# In PubChem BioAssay AID504873 (The Scripps Research Institute Molecular Screening Center, 2011):
# Entries with a potency or affinity are not part of this list. Calls of active or inactive are those of the source. How the calls were made is not given here.
# Target: Sphingosine 1-phosphate receptor 2 (Homo sapiens) (UniProt O95136)
# Test: S1P2 receptor agonists, human, late-stage follow-up, counter-screen for S1P4 agonist project, cell-based, fluorescence, set 2 (AID 504873)
# Sphingosine 1-phosphate receptor 2 (Homo sapiens), sequence (O95136 whole entry, looked up): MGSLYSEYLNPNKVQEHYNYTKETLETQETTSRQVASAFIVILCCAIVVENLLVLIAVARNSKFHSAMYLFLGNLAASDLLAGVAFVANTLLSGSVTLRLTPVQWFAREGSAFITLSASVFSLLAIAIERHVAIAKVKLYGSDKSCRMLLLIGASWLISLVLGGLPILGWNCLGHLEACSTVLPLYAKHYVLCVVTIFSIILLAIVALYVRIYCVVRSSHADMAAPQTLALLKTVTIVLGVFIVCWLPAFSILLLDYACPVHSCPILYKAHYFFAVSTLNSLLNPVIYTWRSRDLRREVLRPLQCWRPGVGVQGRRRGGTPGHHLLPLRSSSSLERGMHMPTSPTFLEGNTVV
smiles,measurement,value
CC/N=C1/SC(=Cc2cc(C)n(Cc3ccccc3OC)c2C)C(=O)N1CC,outcome,inactive
